Test results as given in the supplement of paper PMC10849652.
About 7,900 targets were measured; listed, in parts, are those with a hit and a random draw of the rest. About 0.6% of all pairs of compound and target were hits.

What was measured:
Assay in all cases: log2 fold change, soluble protein after heating vs DMSO (PISA); higher = thermal stabilisation; K562 cells, 10 uM, 30 min; active = over 0.2 and 3.5 SD of the protein, either way, in both replicates (recomputed)
saracatinib = compound: CN1CCN(CCOc2cc(OC3CCOCC3)c3c(Nc4c(Cl)ccc5c4OCO5)ncnc3c2)CC1 [saracatinib]
How it was run: (§1)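 Values are thermal stability changes relative to control samples and are taken from duplicates. They are stated as log2 fold changes. Before quantification by TMTpro 16plex LC-MS/MS with equalised channel sums, K562 cells at 2×10^6 cells/mL were treated with 10 μM compound for 30 min, heated in aliquots for 3 min across 48°C-58°C, pooled, extracted in PBS with 0.5% NP-40 at 4°C, and centrifuged at 21,000xg for 90 min to give the soluble supernatant.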

sotrastaurin = compound: CN1CCN(c2nc(C3=C(c4c[nH]c5ccccc45)C(=O)NC3=O)c3ccccc3n2)CC1 [sotrastaurin]
How it was run: as §1

alvocidib = compound: CN1CC[C@H](c2c(O)cc(O)c3c(=O)cc(-c4ccccc4Cl)oc23)[C@H](O)C1 [alvocidib]
How it was run: as §1

Tubastatin A = compound: CN1CCc2c(c3ccccc3n2Cc2ccc(C(=O)NO)cc2)C1 [Tubastatin A]
How it was run: as §1

[1] = compound: CNC(=O)C1=CC=CC=C1NC2=NC(=NC=C2Cl)NC3=C(C=C(C=C3)N4CCOCC4)OC
How it was run: as §1

defactinib = compound: CNC(=O)c1ccc(Nc2ncc(C(F)(F)F)c(NCc3nccnc3N(C)S(C)(=O)=O)n2)cc1 [defactinib]
How it was run: as §1

rucaparib = compound: CNCc1ccc(-c2[nH]c3cc(F)cc4c3c2CCNC4=O)cc1 [rucaparib]
How it was run: as §1

[2] = compound: CNc1nc(-c2ccc3c(N)n[nH]c3c2)cc(N2C[C@@H](C(=O)NC3CCCCC3)CC[C@H]2C)n1
How it was run: as §1

encorafenib = compound: COC(=O)N[C@@H](C)CNc1nccc(-c2cn(C(C)C)nc2-c2cc(Cl)cc(NS(C)(=O)=O)c2F)n1 [encorafenib]
How it was run: as §1

[3] = compound: COC(=O)[C@H](CCSC)NC(=O)C1=C(C=C(C=C1)NC[C@H](CS)N)C2=CC=CC=C2
How it was run: as §1

Measured: log2 fold change

SUOX (UniProt P51687)
inactive: saracatinib 0.02 | sotrastaurin 0.013 | alvocidib -0.047 | Tubastatin A -0.031 | [1] -0.01 | defactinib 0.031 | rucaparib -0.037 | [2] -0.022 | encorafenib 0.001 | [3] 0.042

STK25 (UniProt O00506)
inactive: saracatinib -0.045 | sotrastaurin 0.088 | alvocidib 0.028 | Tubastatin A -0.007 | [1] -0.078 | defactinib -0.041 | rucaparib 0.011 | [2] -0.012 | encorafenib 0.039 | [3] 0.051

SPAST (UniProt Q9UBP0)
UniProt Q9UBP0, sequence (Q9UBP0 whole entry, looked up): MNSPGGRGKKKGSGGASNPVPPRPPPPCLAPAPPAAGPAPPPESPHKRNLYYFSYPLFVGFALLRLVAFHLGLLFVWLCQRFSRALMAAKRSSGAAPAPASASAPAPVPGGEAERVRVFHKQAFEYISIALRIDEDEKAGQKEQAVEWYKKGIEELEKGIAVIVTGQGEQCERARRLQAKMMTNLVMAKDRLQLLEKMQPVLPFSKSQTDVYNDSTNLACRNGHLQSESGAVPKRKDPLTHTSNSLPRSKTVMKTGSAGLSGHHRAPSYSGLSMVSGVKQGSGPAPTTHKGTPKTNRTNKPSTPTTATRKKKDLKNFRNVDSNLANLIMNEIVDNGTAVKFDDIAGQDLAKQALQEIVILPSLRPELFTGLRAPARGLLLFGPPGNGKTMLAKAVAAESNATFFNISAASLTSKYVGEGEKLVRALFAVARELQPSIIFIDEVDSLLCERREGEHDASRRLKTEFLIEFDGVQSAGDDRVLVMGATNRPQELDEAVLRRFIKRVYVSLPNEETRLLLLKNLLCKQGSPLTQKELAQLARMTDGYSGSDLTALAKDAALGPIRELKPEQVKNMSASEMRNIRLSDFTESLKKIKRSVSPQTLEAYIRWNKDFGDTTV
inactive: saracatinib -0.016 | sotrastaurin -0.015 | alvocidib -0.203 | Tubastatin A 0.003 | [1] -0.01 | defactinib -0.056 | rucaparib 0.073 | [2] 0.115 | encorafenib 0.038 | [3] -0.037

SUCLA2 (UniProt Q9P2R7)
UniProt Q9P2R7, sequence (Q9P2R7 whole entry, looked up): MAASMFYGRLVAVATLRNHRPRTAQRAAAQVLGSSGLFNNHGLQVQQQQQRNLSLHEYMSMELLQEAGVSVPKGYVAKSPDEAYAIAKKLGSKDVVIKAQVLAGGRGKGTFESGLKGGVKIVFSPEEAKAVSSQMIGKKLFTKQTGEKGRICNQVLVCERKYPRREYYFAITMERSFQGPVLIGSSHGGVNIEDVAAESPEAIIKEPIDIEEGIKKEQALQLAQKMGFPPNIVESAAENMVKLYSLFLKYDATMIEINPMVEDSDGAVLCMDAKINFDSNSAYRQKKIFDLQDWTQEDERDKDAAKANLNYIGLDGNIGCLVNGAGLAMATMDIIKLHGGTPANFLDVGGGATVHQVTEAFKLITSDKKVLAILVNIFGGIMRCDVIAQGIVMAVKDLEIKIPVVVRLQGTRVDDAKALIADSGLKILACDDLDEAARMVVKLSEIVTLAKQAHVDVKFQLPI
inactive: saracatinib -0.013 | sotrastaurin 0.03 | alvocidib 0.011 | Tubastatin A 0.024 | [1] 0.011 | defactinib -0.037 | rucaparib -0.029 | [2] -0.048 | encorafenib 0.021 | [3] -0.008

SP3 (UniProt Q02447)
inactive: saracatinib 0.048 | sotrastaurin -0.122 | alvocidib 0.033 | Tubastatin A -0.205 | [1] -0.032 | defactinib 0.042 | rucaparib -0.004 | [2] -0.05 | encorafenib -0.053 | [3] 0.04

SOAT1 (UniProt P35610)
inactive: saracatinib 0.026 | sotrastaurin -0.06 | alvocidib -0.02 | Tubastatin A -0.057 | [1] 0.186 | defactinib -0.053 | rucaparib -0.064 | [2] 0.014 | encorafenib 0.122 | [3] 0.111

STX7 (UniProt O15400)
inactive: saracatinib 0.063 | sotrastaurin 0.026 | alvocidib -0.001 | Tubastatin A -0.036 | [1] 0.013 | defactinib -0.033 | rucaparib 0.028 | [2] -0.014 | encorafenib -0.039 | [3] -0.02

SNX6 (UniProt Q9UNH7)
UniProt Q9UNH7, sequence (Q9UNH7 whole entry, looked up): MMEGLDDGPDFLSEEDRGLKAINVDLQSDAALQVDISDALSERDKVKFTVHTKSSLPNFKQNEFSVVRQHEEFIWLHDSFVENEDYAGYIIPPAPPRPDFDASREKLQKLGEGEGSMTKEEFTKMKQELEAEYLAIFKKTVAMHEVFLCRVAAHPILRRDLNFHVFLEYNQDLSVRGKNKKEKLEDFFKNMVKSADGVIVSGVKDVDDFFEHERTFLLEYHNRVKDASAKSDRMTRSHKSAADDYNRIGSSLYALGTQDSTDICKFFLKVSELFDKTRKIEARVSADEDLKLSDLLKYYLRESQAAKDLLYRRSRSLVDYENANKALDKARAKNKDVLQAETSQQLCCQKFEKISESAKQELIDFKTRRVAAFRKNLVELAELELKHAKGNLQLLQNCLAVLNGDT
inactive: saracatinib -0.018 | sotrastaurin 0.026 | alvocidib -0.112 | Tubastatin A -0.051 | [1] -0.125 | defactinib -0.054 | rucaparib -0.016 | [2] 0.041 | encorafenib 0.042 | [3] -0.009

SRSF4 (UniProt Q08170)
inactive: saracatinib -0.065 | sotrastaurin 0.028 | alvocidib 0.135 | Tubastatin A 0.17 | [1] -0.283 | defactinib 0.045 | rucaparib 0.165 | [2] 0.013 | encorafenib 0.154 | [3] 0.023

TAF9 (UniProt Q16594)
inactive: saracatinib 0.076 | sotrastaurin 0.021 | alvocidib 0.142 | Tubastatin A -0.023 | [1] -0.1 | defactinib 0.016 | rucaparib -0.019 | [2] -0.065 | encorafenib -0.048 | [3] 0.103

THYN1 (UniProt Q9P016)
inactive: saracatinib -0.062 | sotrastaurin -0.022 | alvocidib -0.008 | Tubastatin A -0.006 | [1] 0.079 | defactinib -0.002 | rucaparib 0.029 | [2] 0.072 | encorafenib 0 | [3] -0.029

SRSF2 (UniProt Q01130)
inactive: saracatinib -0.008 | sotrastaurin 0.089 | alvocidib 0.218 | Tubastatin A -0.034 | [1] -0.1 | defactinib 0.052 | rucaparib 0.078 | [2] -0.001 | encorafenib -0.013 | [3] 0.076

SSX2 (UniProt Q16385)
UniProt Q16385, sequence (Q16385 whole entry, looked up): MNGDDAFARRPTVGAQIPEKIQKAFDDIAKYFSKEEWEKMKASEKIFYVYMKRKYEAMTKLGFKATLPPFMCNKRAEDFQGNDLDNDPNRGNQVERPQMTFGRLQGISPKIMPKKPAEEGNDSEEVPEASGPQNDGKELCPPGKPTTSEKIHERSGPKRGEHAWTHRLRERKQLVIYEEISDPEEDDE
inactive: saracatinib 0.017 | sotrastaurin -0.028 | alvocidib 0.024 | Tubastatin A 0.062 | [1] 0.066 | defactinib -0.114 | rucaparib 0.025 | [2] -0.078 | encorafenib 0.021 | [3] -0.012

SYMPK (UniProt Q92797)
inactive: saracatinib -0.058 | sotrastaurin -0.205 | alvocidib -0.2 | Tubastatin A 0.258 | [1] 0.008 | defactinib -0.245 | rucaparib 0.09 | [2] 0.007 | encorafenib 0.079 | [3] -0.022

SNUPN (UniProt O95149)
UniProt O95149, sequence (O95149 whole entry, looked up): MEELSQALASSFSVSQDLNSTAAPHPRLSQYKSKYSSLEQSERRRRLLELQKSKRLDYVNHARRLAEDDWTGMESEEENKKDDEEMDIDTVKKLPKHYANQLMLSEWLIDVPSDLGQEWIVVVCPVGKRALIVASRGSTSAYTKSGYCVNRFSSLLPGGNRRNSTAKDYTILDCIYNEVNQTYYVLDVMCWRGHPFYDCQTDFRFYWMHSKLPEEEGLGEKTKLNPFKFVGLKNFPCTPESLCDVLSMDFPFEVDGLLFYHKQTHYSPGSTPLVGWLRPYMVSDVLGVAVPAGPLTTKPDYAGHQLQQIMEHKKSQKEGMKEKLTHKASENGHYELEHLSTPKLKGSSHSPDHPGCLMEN
inactive: saracatinib 0.052 | sotrastaurin -0.069 | alvocidib -0.061 | Tubastatin A -0.036 | [1] -0.019 | defactinib -0.056 | rucaparib -0.027 | [2] -0.04 | encorafenib 0.021 | [3] 0.028

SRSF7 (UniProt Q16629)
inactive: saracatinib -0.014 | sotrastaurin 0.12 | alvocidib 0.291 | Tubastatin A 0.006 | [1] -0.226 | defactinib 0.168 | rucaparib 0.3 | [2] -0.04 | encorafenib 0.038 | [3] 0.042

TM9SF4 (UniProt Q92544)
inactive: saracatinib -0.028 | sotrastaurin 0.017 | alvocidib -0.008 | Tubastatin A -0.015 | [1] 0.013 | defactinib 0.037 | rucaparib 0.043 | [2] -0.046 | encorafenib 0.039 | [3] -0.03

STK38L (UniProt Q9Y2H1)
UniProt Q9Y2H1, sequence (Q9Y2H1 whole entry, looked up): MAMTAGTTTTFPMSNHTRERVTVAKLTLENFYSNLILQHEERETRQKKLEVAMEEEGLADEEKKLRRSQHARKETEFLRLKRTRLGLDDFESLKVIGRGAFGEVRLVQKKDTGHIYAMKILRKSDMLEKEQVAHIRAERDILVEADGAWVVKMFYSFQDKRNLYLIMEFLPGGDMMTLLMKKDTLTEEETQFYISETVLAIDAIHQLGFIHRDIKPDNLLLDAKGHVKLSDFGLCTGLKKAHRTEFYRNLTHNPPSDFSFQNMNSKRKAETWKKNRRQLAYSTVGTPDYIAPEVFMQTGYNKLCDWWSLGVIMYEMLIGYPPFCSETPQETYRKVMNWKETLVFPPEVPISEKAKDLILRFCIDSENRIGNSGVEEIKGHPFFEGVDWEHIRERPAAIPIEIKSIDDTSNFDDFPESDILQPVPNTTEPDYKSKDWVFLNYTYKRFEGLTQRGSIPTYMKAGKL
inactive: saracatinib 0.103 | sotrastaurin 0.035 | alvocidib -0.087 | Tubastatin A -0.067 | [1] 0.002 | defactinib -0.048 | rucaparib -0.052 | [2] 0.024 | encorafenib 0.004 | [3] -0.073

SLC7A6 (UniProt Q92536)
inactive: saracatinib 0.018 | sotrastaurin 0.022 | alvocidib -0.096 | Tubastatin A 0 | [1] -0.16 | defactinib -0.056 | rucaparib -0.034 | [2] 0.027 | encorafenib 0.002 | [3] -0.047

TIMM13 (UniProt Q9Y5L4)
UniProt Q9Y5L4, sequence (Q9Y5L4 whole entry, looked up): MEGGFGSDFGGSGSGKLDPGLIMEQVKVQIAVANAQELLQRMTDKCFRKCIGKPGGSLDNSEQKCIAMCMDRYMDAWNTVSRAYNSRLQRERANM
inactive: saracatinib 0.065 | sotrastaurin -0.007 | alvocidib -0.035 | Tubastatin A -0.007 | [1] 0.007 | defactinib -0.038 | rucaparib -0.028 | [2] 0.043 | encorafenib 0.044 | [3] 0

SRSF3 (UniProt P84103)
inactive: saracatinib 0.019 | sotrastaurin 0.079 | alvocidib 0.265 | Tubastatin A -0.026 | [1] -0.053 | defactinib 0.235 | rucaparib 0.257 | [2] -0.022 | encorafenib 0.023 | [3] 0.032

TJP2 isoform 7 (UniProt Q9UDY2)
UniProt Q9UDY2, sequence (Q9UDY2 whole entry, looked up): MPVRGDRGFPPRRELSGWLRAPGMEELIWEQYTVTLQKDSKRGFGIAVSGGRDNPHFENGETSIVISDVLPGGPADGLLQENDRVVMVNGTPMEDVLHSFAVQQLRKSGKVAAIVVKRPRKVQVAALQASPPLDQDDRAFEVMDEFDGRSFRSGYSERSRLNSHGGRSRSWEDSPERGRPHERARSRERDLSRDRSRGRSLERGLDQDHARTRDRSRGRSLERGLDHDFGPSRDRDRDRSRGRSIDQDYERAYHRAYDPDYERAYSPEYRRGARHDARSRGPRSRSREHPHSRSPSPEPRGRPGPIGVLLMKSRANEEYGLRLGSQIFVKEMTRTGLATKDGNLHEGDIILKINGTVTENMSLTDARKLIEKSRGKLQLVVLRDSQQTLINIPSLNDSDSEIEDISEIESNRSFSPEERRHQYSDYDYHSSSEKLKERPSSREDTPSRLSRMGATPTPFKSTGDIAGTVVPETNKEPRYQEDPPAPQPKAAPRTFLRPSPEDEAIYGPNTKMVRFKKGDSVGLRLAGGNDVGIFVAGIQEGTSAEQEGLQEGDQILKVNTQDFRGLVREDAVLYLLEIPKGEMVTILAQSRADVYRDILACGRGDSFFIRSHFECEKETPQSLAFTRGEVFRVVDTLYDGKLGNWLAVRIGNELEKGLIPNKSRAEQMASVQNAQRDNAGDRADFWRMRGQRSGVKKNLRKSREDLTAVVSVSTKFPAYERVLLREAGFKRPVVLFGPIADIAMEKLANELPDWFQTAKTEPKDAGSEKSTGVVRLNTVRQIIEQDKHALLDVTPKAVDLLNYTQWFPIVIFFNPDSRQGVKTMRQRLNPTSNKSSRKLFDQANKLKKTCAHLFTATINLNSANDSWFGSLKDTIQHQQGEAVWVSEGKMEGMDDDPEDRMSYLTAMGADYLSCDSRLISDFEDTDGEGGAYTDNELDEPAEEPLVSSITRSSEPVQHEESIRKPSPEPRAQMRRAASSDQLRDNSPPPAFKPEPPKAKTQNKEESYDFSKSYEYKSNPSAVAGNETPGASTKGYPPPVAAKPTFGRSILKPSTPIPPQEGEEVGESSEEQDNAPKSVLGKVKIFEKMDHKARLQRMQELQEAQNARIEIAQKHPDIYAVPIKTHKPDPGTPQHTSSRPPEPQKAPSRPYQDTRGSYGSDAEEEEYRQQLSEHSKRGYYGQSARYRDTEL
inactive: saracatinib -0.074 | sotrastaurin -0.151 | alvocidib -0.067 | Tubastatin A 0.047 | [1] -0.06 | defactinib -0.211 | rucaparib 0.051 | [2] 0.054 | encorafenib 0.066 | [3] -0.097

SNRNP27 (UniProt Q8WVK2)
UniProt Q8WVK2, sequence (Q8WVK2 whole entry, looked up): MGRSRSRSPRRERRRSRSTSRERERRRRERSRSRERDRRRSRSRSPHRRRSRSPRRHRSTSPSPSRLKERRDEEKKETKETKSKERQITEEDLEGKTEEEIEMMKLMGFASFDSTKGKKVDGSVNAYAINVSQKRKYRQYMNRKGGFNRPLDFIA
inactive: saracatinib -0.071 | sotrastaurin 0.048 | alvocidib 0.062 | Tubastatin A -0.023 | [1] -0.036 | defactinib 0.015 | rucaparib 0.049 | [2] -0.09 | encorafenib -0.061 | [3] 0.097

SMAD2 (UniProt Q15796)
inactive: saracatinib 0.001 | sotrastaurin -0.235 | alvocidib -0.316 | Tubastatin A 0.016 | [1] 0.025 | defactinib -0.142 | rucaparib 0.043 | [2] 0.039 | encorafenib -0.045 | [3] -0.052

SYF2 (UniProt O95926)
UniProt O95926, sequence (O95926 whole entry, looked up): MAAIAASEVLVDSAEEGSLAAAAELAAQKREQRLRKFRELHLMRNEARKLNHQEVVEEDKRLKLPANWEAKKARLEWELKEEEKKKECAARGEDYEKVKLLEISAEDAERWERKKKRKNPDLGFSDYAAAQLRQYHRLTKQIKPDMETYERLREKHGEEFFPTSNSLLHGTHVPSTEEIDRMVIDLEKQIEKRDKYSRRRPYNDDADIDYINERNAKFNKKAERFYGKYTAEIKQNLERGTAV
active: alvocidib 0.383
inactive: saracatinib -0.028 | sotrastaurin -0.041 | Tubastatin A -0.016 | [1] -0.086 | defactinib 0.286 | rucaparib 0.029 | [2] -0.14 | encorafenib -0.062 | [3] 0.038

TAOK1 (UniProt Q7L7X3)
inactive: saracatinib 0.002 | sotrastaurin -0.013 | alvocidib -0.077 | Tubastatin A 0.032 | [1] -0.002 | defactinib -0.142 | rucaparib 0.032 | [2] 0.053 | encorafenib -0.061 | [3] -0.018

ST3GAL2 (UniProt Q16842)
inactive: saracatinib -0.103 | sotrastaurin 0.036 | alvocidib -0.017 | Tubastatin A 0.107 | [1] 0.129 | defactinib -0.02 | rucaparib 0.093 | [2] 0.138 | encorafenib 0.06 | [3] -0.136

TBRG4 (UniProt Q969Z0)
UniProt Q969Z0, sequence (Q969Z0 whole entry, looked up): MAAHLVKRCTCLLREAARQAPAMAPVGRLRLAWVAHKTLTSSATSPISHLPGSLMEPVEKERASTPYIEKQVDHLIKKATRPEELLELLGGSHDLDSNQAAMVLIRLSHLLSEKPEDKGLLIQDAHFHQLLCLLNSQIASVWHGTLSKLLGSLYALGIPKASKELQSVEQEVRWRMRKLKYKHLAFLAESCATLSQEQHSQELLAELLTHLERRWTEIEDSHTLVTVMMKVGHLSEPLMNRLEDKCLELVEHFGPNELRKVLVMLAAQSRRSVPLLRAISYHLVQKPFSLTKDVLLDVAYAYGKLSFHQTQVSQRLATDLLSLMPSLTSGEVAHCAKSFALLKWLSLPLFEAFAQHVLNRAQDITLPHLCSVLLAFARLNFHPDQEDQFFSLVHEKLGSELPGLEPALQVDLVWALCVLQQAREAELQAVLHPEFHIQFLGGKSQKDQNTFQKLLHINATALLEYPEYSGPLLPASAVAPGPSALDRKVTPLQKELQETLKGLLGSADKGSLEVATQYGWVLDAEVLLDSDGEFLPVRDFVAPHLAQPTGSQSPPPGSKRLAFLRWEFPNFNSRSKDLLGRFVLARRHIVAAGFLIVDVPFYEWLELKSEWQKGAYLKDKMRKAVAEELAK
inactive: saracatinib -0.093 | sotrastaurin -0.431 | alvocidib -0.345 | Tubastatin A 0.044 | [1] -0.177 | defactinib -0.25 | rucaparib 0.008 | [2] -0.144 | encorafenib 0.071 | [3] -0.062

SMPD4 isoform 4 (UniProt Q9NXE4)
inactive: saracatinib 0.154 | sotrastaurin -0.082 | alvocidib -0.174 | Tubastatin A 0.007 | [1] -0.041 | defactinib -0.056 | rucaparib 0.043 | [2] -0.071 | encorafenib -0.081 | [3] 0

SRRM2 (UniProt Q9UQ35)
active: alvocidib -0.412
inactive: saracatinib -0.026 | sotrastaurin -0.048 | Tubastatin A 0.093 | [1] -0.264 | defactinib -0.298 | rucaparib 0.013 | [2] -0.009 | encorafenib -0.013 | [3] 0.047
